Only some compounds are listed: those with a hit (about 9% of all), similar ones and a draw of the others.
PLK1 PBD block = qHTS for Inhibitors of PLK1-PDB (polo-like kinase 1 - polo-box domain): Primary Screen; Plk1 PBD binding of FITC phosphopeptide, fluorescence polarization; hit rate 2.8% among 360,000; AID 720504, 2013; Serine/threonine-protein kinase PLK1 (Homo sapiens), P53350; Potency, µM, inactives show max response, negative = inhibition, hits mostly inhibitors; also: series mostly up to about 57 µM; % is scaled to controls: 0 for no effect and ±100 for the full control effect; nearly all actives have a fitted effect of over 65% in size
12-LOX inh = Primary qHTS assay for inhibitors of human arachidonate 12S-lipoxygenase (ALOX12): Round 2; purified 12hLO, xylenol orange hydroperoxide absorbance; hit rate 1.1% among 580,000; AID 1671190, 2021; Polyunsaturated fatty acid lipoxygenase ALOX12 (Homo sapiens), P18054; Potency, µM (series often up to 108 µM), without a hit: at the highest dose activity change, negative = inhibition, most hits filed as inhibitors; also: % is scaled to controls: 0 for no effect and ±100 for the full control effect
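Hydroperoxide product was detected by ferrous iron/xylenol orange as the 573 to 405 nm absorbance ratio. Arachidonic acid at 40 uM (final) was turned over for 30 min at room temperature by 150 nM human 12hLO, pH 7.0 Hepes buffer, after 15 min compound preincubation.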
G9a inh = qHTS Assay for Inhibitors of Histone Lysine Methyltransferase G9a; G9a H3K9 monomethylation, AlphaScreen, 2 h; hit rate 8.8% among 350,000; Potency, µM (titrated, usually from 102 µM), for inactives: at the top dose activity, negative = inhibition, most hits filed as inhibitors; Histone-lysine N-methyltransferase EHMT2 (Homo sapiens), Q96KQ7; also: % is scaled to controls: 0 for no effect and ±100 for the full control effect; nearly all actives have a fitted effect of over 75% in size
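AlphaScreen detection with an anti-monomethyl H3K9 antibody quantified product after a 2 h room-temperature reaction containing 500 nM biotinylated H3K9 peptide, 20 µM SAM and 20 nM enzyme, which had been preincubated 15 min with compound.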
HP1b chromo inh = HTS for Inhibitors of HP1-beta Chromodomain Interactions with Methylated Histone Tails; AlphaScreen HP1-beta / biotin-H3K9me3 peptide binding; hit rate 0.56% among 390,000; Chromobox protein homolog 1 (Homo sapiens), P83916; Potency, µM (doses to about 114 µM), inactives show top-dose activity change, negative = inhibition, hits mostly inhibitors; AID 540317, 2011; also: nearly all actives have a fitted effect of over 70% in size
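HP1-beta protein (50 nM final) preincubated 30 min at room temperature with biotinylated H3(1-18)K9me3 peptide (50 nM) in PBS pH 7.4, 0.01% Tween-20, then compound added for 30 min. AlphaScreen streptavidin donor/nickel chelate acceptor beads (10 ug/mL final), 30 min dark, luminescence read.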
JMJD2A Tudor inh = qHTS Assay for Inhibitors of JMJD2A-Tudor Domain. AID 504339, 2011. Lysine-specific demethylase 4A (Homo sapiens), O75164. AlphaScreen JMJD2A-Tudor / H3K4me3 peptide binding. hit rate 4.4% among 390,000. Potency, µM (titrated, usually from 114 µM), without a hit: at the top dose activity change, negative = inhibition, usual class: inhibitors; also: % is scaled to controls: 0 for no effect and ±100 for the full control effect; nearly all actives have a fitted effect of over 50% in size
Target sequence (O75164 whole entry, looked up, the tested form may be a part): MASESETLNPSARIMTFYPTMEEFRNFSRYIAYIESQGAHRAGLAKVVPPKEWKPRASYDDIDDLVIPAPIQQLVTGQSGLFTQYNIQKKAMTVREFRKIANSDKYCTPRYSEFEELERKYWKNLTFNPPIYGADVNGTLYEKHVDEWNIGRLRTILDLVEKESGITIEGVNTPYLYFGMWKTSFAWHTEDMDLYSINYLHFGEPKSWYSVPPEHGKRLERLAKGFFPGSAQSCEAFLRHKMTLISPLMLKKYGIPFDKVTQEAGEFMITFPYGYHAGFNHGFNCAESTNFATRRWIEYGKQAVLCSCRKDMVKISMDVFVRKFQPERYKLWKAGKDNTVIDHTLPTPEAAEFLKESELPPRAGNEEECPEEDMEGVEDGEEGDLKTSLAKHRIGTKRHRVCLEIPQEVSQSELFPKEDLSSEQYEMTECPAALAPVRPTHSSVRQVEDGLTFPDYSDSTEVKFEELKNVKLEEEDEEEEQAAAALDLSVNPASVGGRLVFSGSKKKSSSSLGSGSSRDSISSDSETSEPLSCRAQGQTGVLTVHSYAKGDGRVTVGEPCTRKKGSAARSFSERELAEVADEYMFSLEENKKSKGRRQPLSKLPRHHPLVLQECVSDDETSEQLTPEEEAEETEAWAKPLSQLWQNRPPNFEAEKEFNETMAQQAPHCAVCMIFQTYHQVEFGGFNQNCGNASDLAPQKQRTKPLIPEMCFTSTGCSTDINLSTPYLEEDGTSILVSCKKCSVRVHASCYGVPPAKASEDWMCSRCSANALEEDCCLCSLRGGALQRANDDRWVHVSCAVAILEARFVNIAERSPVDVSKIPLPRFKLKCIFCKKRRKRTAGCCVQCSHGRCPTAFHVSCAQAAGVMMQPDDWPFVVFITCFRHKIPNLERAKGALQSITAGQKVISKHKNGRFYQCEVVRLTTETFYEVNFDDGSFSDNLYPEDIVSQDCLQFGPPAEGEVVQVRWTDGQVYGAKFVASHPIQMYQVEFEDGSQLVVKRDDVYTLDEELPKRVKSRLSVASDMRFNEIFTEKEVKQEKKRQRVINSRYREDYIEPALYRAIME
BAZ2B inh = qHTS Assay for Inhibitors of BAZ2B. Bromodomain adjacent to zinc finger domain protein 2B (Homo sapiens), Q9UIF8. AlphaScreen BAZ2B-H3K14Ac peptide displacement. Potency, µM (doses to about 114 µM), for the others: at the top dose activity change, negative = inhibition, usual class: inhibitors. hit rate 4.4% among 360,000. AID 504333, 2011; also: % is scaled to controls: 0 for no effect and ±100 for the full control effect; nearly all actives have a fitted effect of over 60% in size
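In this displacement format the biotinylated H3(5-23) peptide acetylated at Lys14 serves as ligand at 50 nM, with BAZ2B at 50 nM in PBS pH 7.4 containing 0.01% Tween-20. Donor and acceptor beads are 10 ug/mL final.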
Numbers without * were called inactive; i = inactive; ? = inconclusive; . = no result shown; [ ] = dose if it differs, or a comment. Calls follow the shape of the dose curve; as a rule, active = well fitted curve in the direction sought with a large enough effect; inconclusive = small, poorly fitted or top-dose-only effect, or another doubt; inactive = no such curve, though single readings can be large; an effect the other way counts as inactive or inconclusive. Potency is read from the fitted curve at half-maximal effect.

SMILES	PLK1 PBD block	12-LOX inh	G9a inh	HP1b chromo inh	JMJD2A Tudor inh	BAZ2B inh
O=[N+]([O-])c1ccc(CNc2ccc(F)cc2)s1	-14.0%	-7.3%	44.7µM*	-21.2%	?	39.8µM*
NC(=O)c1cccnc1N1CCC(Oc2ccc(Cl)cc2)(C(=O)O)CC1	.	14.1%	.	.	.	.
COc1ccc(C(CC(=O)NCc2ccccc2)Sc2n[nH]c(-c3ccc(Cl)cc3)n2)cc1 (stereo unspecified)	-8.3%	-2.6%	25.1µM*	20.1%	-17.0%	6.8%
CN(C)c1ccc(NC(=O)CN2CCC(N3CCCCC3)CC2)cc1	-7.6%	?	2.24µM*	?	?	44.7µM*
COc1ccc(C(=O)N2CCC3(CC2)CC(O)CCO3)c(C)c1 (stereo unspecified)	.	27.6%	.	.	.	.
COc1ccc(OC)c(/C=C2\SC(N3CCCC(C)C3)=NC2=O)c1 (stereo unspecified)	?	?	28.2µM*	45.7%	7.5%	-4.4%
COc1cc(NC(=O)c2ccccn2)cc(OC)c1OC	6.7µM*	-1.7%	-19.2%	?	?	-4.1%
CCCCn1cnc2c1c(=O)[nH]c(=O)n2CCCC	11.9µM*	-1.5%	-14.2%[59 µM]	-18.2%	-8.4%[11.4 µM]	-1.9%
NC(=O)C1=C[C@@H](c2coc3ccccc3c2=O)C[C@@H](OCCCCO)O1	1.4%	4.9%	17.6%[59 µM]	8.9%	-9.4%	-3.8%
CCOc1cccc(CNC(=O)c2ccc(N3CCCC3)c(NC(=O)NCc3ccc(F)cc3)c2)c1	.	6.6%	1.1%[12.7 µM]	28.4%	-2.0%	-10.7%
CC(=O)Nc1sc(N/N=C\c2ccccc2)nc1-c1cccs1	?	-26.4%	11.2µM*	50.1µM*	20µM*	?
Cc1cc(C)nc(N/N=C/C=C/c2ccccc2)n1	-0.6%	-9.8%	50.1µM*	31.4%	-25.0%	-32.4%
COc1ccc(-c2cc(-c3ccco3)[nH]c(=O)c2C#N)cc1	-23.7%	39.8µM*	.	17.4%	?	56.2µM*
NS(=O)(=O)c1ccc(NC(=O)c2cc(-c3ccccc3O)n[nH]2)cc1	0.4%	14.9%	12.5%[0.501 µM]	11.8%	-9.8%	18.6%
CCc1nc2sc3c(O)cc(=O)[nH]c3c2cc1C	-20.1%	?	44.7µM*	40.6%	-9.1%	-0.3%
Nc1nc(SCC(=O)N2N=C3/C(=C\c4ccco4)CCCC3C2c2ccco2)n[nH]1 (stereo unspecified)	-7.1%	-11.4%	.	-10.1%	?	.
CCOC(=O)c1cnc(SC2CCc3ccccc3C2=O)nc1N (stereo unspecified)	26.7µM*	?	35.5µM*	-11.4%	-19.8%[57.1 µM]	-2.6%
Cc1cccc(-[n+]2c(C)cc(C)c3c(=O)[nH]c(=O)[nH]c32)c1	-10.2%	-4.3%	50.1µM*	22.5%	-1.3%	2.2%
CN=c1scc(C)n1/N=C/c1cc(Br)c(O)c(OC)c1	-6.8%	-29.3%	7.94µM*	-19.0%	?	39.8µM*
CSc1ccccc1OCc1cc(C(=O)N2CCc3[nH]cnc3C2c2ccccn2)no1 (stereo unspecified)	-5.9%	43.9%	?	?	17.8µM*	56.2µM*
CN(C)c1ccc(NC(=O)CCn2c(=S)oc3ccccc32)cc1	-14.7%	-9.0%	?	-1.6%	?	25.1µM*
O=C(Nc1nc2c(F)cc(F)cc2s1)C1CCN(C(=O)c2ccc(F)cc2)CC1	-13.9%	?	44.7µM*	2.0%	-15.4%	8.3%
Cc1ccc([N+](=O)[O-])c(OCCN2CCC(Cc3ccccc3)CC2)c1	-9.1%	?	?	?	3.16µM*	22.4µM*
O=C(CSc1nccc(=O)[nH]1)N1N=C2/C(=C/c3ccco3)CCCC2C1c1ccco1 (stereo unspecified)	-16.9%	?	?	?	44.7µM*	.
CCCCN(C=O)c1c(CC)nc2c(OCCn3cccc3)cccn12	-4.0%	-3.9%	.	.	.	.
SMILES	PLK1 PBD block	12-LOX inh	G9a inh	HP1b chromo inh	JMJD2A Tudor inh	BAZ2B inh
CCc1cccc(C)c1NS(=O)(=O)c1ccccc1C(F)(F)F	.	3.8%	.	.	.	.
CCc1ccccc1NC(=O)N[C@@H](C)C(=O)O	0.1%	-20.5%	?	18.2%	-16.2%	-35.2%
O[C@@H]1C[C@@H](c2nc(Cc3ccc(F)cc3Cl)no2)N(Cc2ccco2)C1	.	25.1µM*	.	.	.	.
COc1ccc(-c2cnc(C)o2)cc1S(=O)(=O)Nc1c(C)cc(C)cc1C	.	?	4.1%[59 µM]	15.3%	?	?
COCCNC(=O)c1ccc2c3n(nc2c1)-c1ccccc1CO3	-3.1%	?	21.5%[12.7 µM]	31.6%	-14.9%	10.0%
CCN1C(=O)/C(=c2\sc3nc(=O)c(Cc4ccccc4)nn3c2=O)c2ccccc21	?	0.0%	25.1µM*	-31.4%	?	?
O=C(Nc1ccc(C(F)(F)F)cc1)c1ccc2ncsc2c1	-27.5%	?	?	27.7%	-0.7%	2.2%
Cc1ccc(C)c(NC(=O)C2=Cc3sc4c(c3CS2)CCCC4)c1	.	17.8µM*	.	.	.	.
O=C(CN1C(=O)C2C3C=CC(C3)C2C1=O)Nc1nc2ccccc2[nH]1 (stereo unspecified)	-6.6%	5.3%	79.4µM*	6.4%	11.2µM*	-35.2%
CCS(=O)(=O)c1nc(S(=O)(=O)c2ccc(C)cc2)c(NC)s1	.	-21.4%	-1.0%[59 µM]	6.1%	-11.1%	0.7%
CN(C)S(=O)(=O)c1cc(NC2CC(=O)N(c3ccc(F)cc3)C2=O)ccc1Cl (stereo unspecified)	-3.0%	-9.9%	35.5µM*	45.1%	-10.6%	-15.3%
COc1ccc(-c2n[nH]c(=S)n2/N=C/C=C/c2ccccc2OC)cc1	-22.3%	?	1.26µM*	6.3%	79.4µM*	-1.7%
O=S(=O)(c1ccc(-c2csc(Nc3ccc(Br)cc3)n2)cc1)N1CCCC1	-7.6%	0.0%	?	24.6%	-19.0%	2.1%
Cc1cccc(NC(=O)CSc2cccc3cccnc23)c1	?	?	16.3%	20.8%	-15.9%	-3.8%
Clc1cccc(CN2CCc3c([nH]c4ccccc34)C2)c1Cl	?	?	50.1µM*	?	22.4µM*	22.4µM*
O=S1(=O)CCO[C@H]2Cc3ccccc3[C@H]2N1Cc1ccccc1F	0.9%	8.8%	26.7%	16.4%	-2.1%	-4.6%
CCOc1ccccc1CNC(=O)CCc1cn(Cc2ccc(Cl)cc2)c2ccccc12	.	0.0%	-5.6%[59 µM]	41.0%	-1.1%	-17.0%
N#C/C(=C\c1ccc(OCc2ccccc2)cc1)C(N)=O	9.47µM*	12.6%	-27.9%	?	14.1µM*	0.8%
